Results reported in the OligoGym collection.

Biological target: NDE1
Test: pooled miR-30 sensor sort-seq; sequence = guide strand
Conditions: shRNA
Note: reference of the scale not given here.

Row | Sequence | sensor-assay potency score (higher = more potent)
1 | TTGATTTGGACAACCAGCGGCA | -0.226
2 | TTGCTTGCTCCAGCTCTCTGAT | -1.21
3 | TTTGCTTGCTCCAGCTCTCTGA | -0.321
4 | TTAAACTTGAGCTGGGTCCTCG | -0.477
5 | TTCAGCTTCATATTCTCGGCTT | 0.137
6 | TCTTCGAGAGACATGATCGTGG | -0.394
7 | TTCTCGGAGTTCCTCTTGCGTA | -1.4
8 | TCTGTTTGTAGGTCATCGCCAG | -0.347
9 | TTTTCGGACAGGAGGTCTCTGT | -0.635
10 | TCTCTGAACAGATTCCAGGAGA | -0.696
11 | TTCAATTTGTTGCAGCTGCGTC | -0.561

Biological target: NDUFA7
Test: as above
Conditions: shRNA

Row | Sequence | sensor-assay potency score (higher = more potent)
12 | ATTGTTGGAGAGCTTGTGGCTA | -0.402
13 | TACAGCAGAGCTCTCTGCTGGC | -0.355
14 | TAGCGTAGCTGCAGCTTCCCCT | -0.864
15 | TTGTTGGAGAGCTTGTGGCTAG | -0.163
16 | TTGTGGCTAGGACCCACAGGGA | -1.83
17 | TTCGCTTGGAGATCTCCTGGTA | 0.453
18 | AGGAGCTGGAGTCACCGCCTTC | -1.6
19 | TCTCCTGGTAGCGTAGCTGCAG | -1.09
20 | TCGCTTGGAGATCTCCTGGTAG | -0.223
21 | TAAAACTAGAAGTGATACCTGA | 0.222
22 | TCTCAGTGGCAGCTACAGCAGA | -0.927
23 | AATTAGGTCACATTCTCCCTGG | -0.0171
